Among all 69,000 compounds or so, about 8,600 (12%) showed an effect of 50% or more. Many of the other results were omitted from the sample, so strong results are more common in it than they were.

This note sets out measurements from ChEMBL document CHEMBL4513216, “Probing the Open Global Health Chemical Diversity Library for Multistage-Active Starting Points for Next-Generation Antimalarials” (ACS Infect Dis, 2020).

The test system of the assay is Plasmodium berghei. The assay can be described thus: Screen against P. berghei liver stage (PbLuc), transformed with Luciferase, at 10uM. The assay is classed as functional, HepG2. To be noted: tested at 10 uM.
In the case of `O=c1c2c(ncn1CCO)nc1n2CCC1`, the INHIBITION came to 1.98%.
In the case of `COC[C@@]12CCC[C@@H]1CN(C(=O)N1CCCC1)C2`, the INHIBITION is 18.6%.
The result for `O=C(c1cnc2n1CCN(Cc1ccccc1)C2)N1CCCC1` reads 17.1%; that for `O=C(NCCn1nc2ccccn2c1=O)c1scnc1Cl`, 17.02%; that for `Cc1nc(CO[C@H]2CN(C(=O)c3cccnc3)[C@@H]3COC[C@H]23)cs1`, 51.2%.
The result for `COc1ccc(CNCC(C)Oc2ccccn2)cc1Br` (stereo not given) reads -33.2%; that for `CN1CCC2(CC1)CN(C(=O)c1onc3ccccc13)CCCN2C`, 24.2%; that for `CCn1ccc(NC(=O)c2cc(C)on2)n1`, -9.21%.
For `O=C(c1ccc(NC2CC2)nc1)N1CCCC(n2ccnc2)C1` (stereo not given), the INHIBITION was 31.32%.
The result for `Cn1ccc(C(=O)N2CCOC(c3ccccc3)C2)cc1=O` (stereo not given) reads 50.5%; that for `CC1COCCN1Cc1nc(-c2ccc(Br)s2)no1` (stereo not given), -50.8%; that for `Cc1ccc(CN2CCC3(CCCC(=O)N3)CC2)s1`, -24.5%.
The value for `COCc1ccc(C(=O)NS(=O)(=O)c2ccc3c(c2)CCC(=O)N3)cc1` was 61.8%; that for `CN(CCc1ccccn1)C(=O)C(O)c1cc(Cl)cc(Cl)c1` (stereo not given) was 10.1%.
Consider `Cc1nc(CN2CCC3(CCCN(Cc4cnn(C)c4)C3)C2=O)cs1` (stereo not given), for which the INHIBITION was -0.912%.
The value for `COc1ccc(CN2CCC3(CC2)CN(c2ccccn2)CCO3)cc1` was 26.4%; that for `c1cnc(N2CC3(CCN(CC4CCOC4)CC3)c3ccccc32)nc1` (stereo not given) was 18.7%.
Turning to `CCN1CCN(C(=O)c2ccc3c(c2)NC(=O)CN3)[C@H]2CS(=O)(=O)C[C@H]21`, the INHIBITION was determined as 73%.
`CC(=O)N1N=C(c2ccccc2)OC1C(=O)NCC(=O)OC(C)(C)C` (stereo not given): the INHIBITION is 28.3%.
As to `Cn1cnc2c1CCN(Cc1nc(-c3ccsc3)no1)C2`, the INHIBITION worked out at 52.7%.
The result for `O=C1NCC2(CCCN(C(=O)c3c[nH]nc3-c3cccs3)C2)O1` (stereo not given) reads 6.29%.
Turning to `CCCOc1ccc(CC2=NC(C)(CO)CO2)cc1` (stereo not given), the INHIBITION was 58.3%.
On to `CNC(=O)[C@H]1C[C@H]2CN(Cc3ccc(OC)cc3)C[C@@H]1O2`, for which the INHIBITION was 8.66%.
The value for `Cc1nc(CN(C)c2nccc(N(C)C)n2)cs1` was 51.5%; that for `O=C1CCCN1Cc1ncn2c1CN(C(=O)NC1CCCCC1)CCC2` was -19.5%.
The result for `CC(C)OCCCNC(=O)CC1(Cn2cnnn2)CCCCC1` reads -22.2%.
The value for `COc1cccc(CN2CCC3(CC2)CCN(C(=O)[C@@H]2CCCO2)C3)c1` was -47.9%.
In the case of `CC1(C(=O)N2CCOCC2)CN(Cc2ccccn2)CCO1` (stereo not given), the INHIBITION is given as 44.4%.
The value for `CCCN1CCC(NC(=O)c2csc(C)c2C)CC1` was 64.4%; that for `c1ccc(-n2ccc(CN3CCCC3Cn3cncn3)n2)cc1` (stereo not given) was 9.64%.
Regarding `Cc1nc(C2CCCNC2)cc(N(Cc2c(C)nn(C)c2C)C2CC2)n1` (stereo not given), the INHIBITION is given as -21.5%.
Take `COCCN1CCCC1c1cccc2c1OCCO2` (stereo not given): the INHIBITION is reported as 59.4%.
The result for `CCN(C)C1COC2(CCN(C(=O)c3ccc(Cl)cc3)CC2)C1` (stereo not given) reads 70.3%; that for `CCc1nc(CN(C)C2CCN(CC(F)(F)F)C2)no1` (stereo not given), 4.71%.
For `CN(C)S(=O)(=O)N1CC[C@]2(C[C@@H](Oc3ncccc3F)CO2)C1`, the INHIBITION is reported as 10.1%.
The value for `c1c(CN2CCCCC2)nc2n1CCNC2` was -46.4%; that for `CCNC(=O)c1cc(OC)c2cc(F)cc(C)c2n1` was -8.41%.
The value for `CCc1cc(NCCCC2CCOC2)n2nccc2n1` (stereo not given) was 48.1%; that for `Cc1cccc(CN2CC[C@H]3CO[C@H](CNC(=O)N(C)C)[C@H]3C2)c1` was -4.88%.
The result for `COc1ccc(CN2CCc3ncnc(C4CC4)c3CC2)cc1` reads 47.4%.
For `COc1ccc(N(c2ccc(C)cc2)c2ccc(C(=O)O)s2)cc1`, the INHIBITION amounted to 27.8%.
The value for `COCC(=O)N1CCC2(C1)c1ccccc1S(=O)(=O)N2C` (stereo not given) was 65.3%; that for `CCC(C(=O)N(C)Cc1cc(COC)[nH]n1)n1cccn1` (stereo not given) was -29.2%.
The value for `Cc1noc(C)c1CCC(=O)N1CCCC(n2cccn2)C1` (stereo not given) was 37.4%; that for `CCN(CCCc1ccccc1)CC1(C)Cc2c(N)nc(N)nc2O1` (stereo not given) was 26.8%.
The result for `Cc1cc(C)c(C(=O)N2CCC3(CCCNC3)C2)cc1C` (stereo not given) reads -35.8%; that for `O=c1[nH]c2ncccc2n1C1CCCCC1`, 1.41%; that for `CCS(=O)(=O)N1CCC2(CC1)CC(Oc1ccccn1)CO2` (stereo not given), 0.547%.
Regarding `Cc1ccccc1C1(C(=O)NCCN(C(C)C)C(C)C)CCOCC1`, the INHIBITION is given as -52.66%.
The result for `CS(=O)(=O)NC[C@]12COC[C@H]1CN(C(=O)CC1CCCC1)C2` reads 14%.
